Source: the supplement of paper PMC10849652
Targets with a hit are over-represented here; the source holds about 8,800 in all. About 0.5% of all pairs of compound and target were hits. A number with no mark means an inactive call.

Experiments:
Experiment in all cases: log2 fold change, soluble protein after heating vs DMSO (PISA); higher = thermal stabilisation; K562 lysate, 10 uM; active = over 0.2 and 3.5 SD of the protein, either way, in both replicates (recomputed)
nilotinib = compound: Cc1cn(-c2cc(NC(=O)c3ccc(C)c(Nc4nccc(-c5cccnc5)n4)c3)cc(C(F)(F)F)c2)cn1 [nilotinib]
How it was run: (§1)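 Soluble protein was defined as the supernatant remaining after 21,000xg for 90 min, following pooling of heated aliquots and adjustment to 0.5% NP-40 at 4°C. Before that, crude K562 extract at 1 mg/mL protein in PBS pH 7.4 with 1 mM MgCl2 was treated with 10 μM compound for 30 min and heated for 3 min across 48°C-58°C. Quantification used TMTpro 16plex LC-MS/MS with channel sums equalised, and values are log-two fold changes in thermal stability relative to solvent controls from duplicates.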

[1] = compound: Cc1nc(Nc2n[nH]c3c2CN(C(=O)N[C@H](CN(C)C)c2ccccc2)C3(C)C)c2sccc2n1
How it was run: as §1

dasatinib = compound: Cc1nc(Nc2ncc(C(=O)Nc3c(C)cccc3Cl)s2)cc(N2CCN(CCO)CC2)n1 [dasatinib]
How it was run: as §1

[2] = compound: Cc1ncc(-c2ccnc(Nc3ccc(S(C)(=O)=O)cc3)n2)n1C(C)C
How it was run: as §1

[3] = compound: Cn1cc(-c2ccc3c(c2)CCN3C(=O)Cc2cccc(C(F)(F)F)c2)c2c(N)ncnc21
How it was run: as §1

quisinostat = compound: Cn1cc(CNCC2CCN(c3ncc(C(=O)NO)cn3)CC2)c2ccccc21 [quisinostat]
How it was run: as §1

tipifarnib = compound: Cn1cncc1[C@@](N)(c1ccc(Cl)cc1)c1ccc2c(c1)c(-c1cccc(Cl)c1)cc(=O)n2C [tipifarnib]
How it was run: as §1

[4] = compound: NC(=O)Nc1cc(-c2cccc(F)c2)sc1C(=O)N[C@H]1CCCNC1
How it was run: as §1

[5] = compound: NC(=O)c1cnc(N[C@@H]2CCCC[C@@H]2N)nc1Nc1cccc(-n2nccn2)c1
How it was run: as §1

[6] = compound: NC1(c2ccc(-c3nc4ccn5c(=O)[nH]nc5c4cc3-c3ccccc3)cc2)CCC1
How it was run: as §1

[7] = compound: NCC(=O)Nc1ccc(-n2nc(C(F)(F)F)cc2-c2ccc3c(ccc4ccccc43)c2)cc1
How it was run: as §1

vorinostat = compound: O=C(CCCCCCC(=O)Nc1ccccc1)NO [vorinostat]
How it was run: as §1

silmitasertib = compound: O=C(O)c1ccc2c(c1)nc(Nc1cccc(Cl)c1)c1ccncc12 [silmitasertib]
How it was run: as §1

[8] = compound: O=C1NC(=O)C(c2cnc3ccccn23)=C1c1cn2c3c(cc(F)cc13)CN(C(=O)N1CCCCC1)CC2
How it was run: as §1

entospletinib = compound: c1cn2cc(-c3ccc4cn[nH]c4c3)nc(Nc3ccc(N4CCOCC4)cc3)c2n1 [entospletinib]
How it was run: as §1

UniProt P36969, sequence (P36969 whole entry, looked up): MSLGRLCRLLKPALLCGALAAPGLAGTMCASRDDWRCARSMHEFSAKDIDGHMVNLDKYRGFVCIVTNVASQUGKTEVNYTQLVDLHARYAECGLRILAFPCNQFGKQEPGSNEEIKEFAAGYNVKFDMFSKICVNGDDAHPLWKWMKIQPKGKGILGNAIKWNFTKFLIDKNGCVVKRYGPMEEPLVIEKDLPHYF
UniProt O15379, sequence (O15379 whole entry, looked up): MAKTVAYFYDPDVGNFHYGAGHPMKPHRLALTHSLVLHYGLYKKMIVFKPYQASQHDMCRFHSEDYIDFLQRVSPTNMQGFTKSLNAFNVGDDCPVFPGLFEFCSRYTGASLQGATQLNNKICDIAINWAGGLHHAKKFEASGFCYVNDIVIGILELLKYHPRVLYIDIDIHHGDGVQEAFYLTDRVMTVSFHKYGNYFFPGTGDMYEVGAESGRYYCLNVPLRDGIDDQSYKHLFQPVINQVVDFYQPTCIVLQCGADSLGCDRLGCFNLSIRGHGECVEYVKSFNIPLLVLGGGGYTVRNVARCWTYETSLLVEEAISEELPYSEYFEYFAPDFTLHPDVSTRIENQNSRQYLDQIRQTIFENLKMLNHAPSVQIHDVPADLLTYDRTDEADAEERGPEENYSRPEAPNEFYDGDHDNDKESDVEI
UniProt Q9NVX0, sequence (Q9NVX0 whole entry, looked up): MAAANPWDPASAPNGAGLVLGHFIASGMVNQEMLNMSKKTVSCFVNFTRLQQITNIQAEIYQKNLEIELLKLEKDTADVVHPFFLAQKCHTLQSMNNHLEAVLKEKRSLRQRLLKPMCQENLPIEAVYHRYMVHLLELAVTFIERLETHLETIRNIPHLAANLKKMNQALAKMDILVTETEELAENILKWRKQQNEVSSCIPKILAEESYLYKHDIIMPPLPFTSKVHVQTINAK
UniProt P50053, sequence (P50053 whole entry, looked up): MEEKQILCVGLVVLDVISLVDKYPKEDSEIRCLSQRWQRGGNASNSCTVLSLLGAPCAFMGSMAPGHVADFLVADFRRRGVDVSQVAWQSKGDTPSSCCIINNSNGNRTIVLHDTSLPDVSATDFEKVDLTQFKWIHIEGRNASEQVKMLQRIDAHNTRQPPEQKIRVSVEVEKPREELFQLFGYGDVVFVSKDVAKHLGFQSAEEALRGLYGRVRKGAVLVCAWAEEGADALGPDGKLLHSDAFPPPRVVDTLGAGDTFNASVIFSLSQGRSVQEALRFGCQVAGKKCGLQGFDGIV
UniProt Q969S8, sequence (Q969S8 whole entry, looked up): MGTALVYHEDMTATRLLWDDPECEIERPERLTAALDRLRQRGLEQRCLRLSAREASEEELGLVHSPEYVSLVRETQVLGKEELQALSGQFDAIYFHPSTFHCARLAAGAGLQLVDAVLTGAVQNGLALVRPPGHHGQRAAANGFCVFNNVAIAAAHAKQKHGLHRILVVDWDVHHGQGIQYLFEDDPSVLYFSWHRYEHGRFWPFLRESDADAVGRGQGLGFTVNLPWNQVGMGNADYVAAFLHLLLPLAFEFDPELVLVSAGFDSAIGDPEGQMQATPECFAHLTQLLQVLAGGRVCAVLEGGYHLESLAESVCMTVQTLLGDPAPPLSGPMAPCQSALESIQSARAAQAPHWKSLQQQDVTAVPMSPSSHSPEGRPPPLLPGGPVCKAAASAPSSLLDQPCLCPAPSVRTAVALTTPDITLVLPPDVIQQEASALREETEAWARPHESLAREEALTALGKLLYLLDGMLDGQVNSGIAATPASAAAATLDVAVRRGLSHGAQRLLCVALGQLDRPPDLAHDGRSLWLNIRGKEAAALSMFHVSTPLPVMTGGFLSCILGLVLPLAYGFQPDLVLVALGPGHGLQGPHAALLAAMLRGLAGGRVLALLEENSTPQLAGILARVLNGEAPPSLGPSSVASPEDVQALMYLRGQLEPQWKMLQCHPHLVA
UniProt P19367, sequence (P19367 whole entry, looked up): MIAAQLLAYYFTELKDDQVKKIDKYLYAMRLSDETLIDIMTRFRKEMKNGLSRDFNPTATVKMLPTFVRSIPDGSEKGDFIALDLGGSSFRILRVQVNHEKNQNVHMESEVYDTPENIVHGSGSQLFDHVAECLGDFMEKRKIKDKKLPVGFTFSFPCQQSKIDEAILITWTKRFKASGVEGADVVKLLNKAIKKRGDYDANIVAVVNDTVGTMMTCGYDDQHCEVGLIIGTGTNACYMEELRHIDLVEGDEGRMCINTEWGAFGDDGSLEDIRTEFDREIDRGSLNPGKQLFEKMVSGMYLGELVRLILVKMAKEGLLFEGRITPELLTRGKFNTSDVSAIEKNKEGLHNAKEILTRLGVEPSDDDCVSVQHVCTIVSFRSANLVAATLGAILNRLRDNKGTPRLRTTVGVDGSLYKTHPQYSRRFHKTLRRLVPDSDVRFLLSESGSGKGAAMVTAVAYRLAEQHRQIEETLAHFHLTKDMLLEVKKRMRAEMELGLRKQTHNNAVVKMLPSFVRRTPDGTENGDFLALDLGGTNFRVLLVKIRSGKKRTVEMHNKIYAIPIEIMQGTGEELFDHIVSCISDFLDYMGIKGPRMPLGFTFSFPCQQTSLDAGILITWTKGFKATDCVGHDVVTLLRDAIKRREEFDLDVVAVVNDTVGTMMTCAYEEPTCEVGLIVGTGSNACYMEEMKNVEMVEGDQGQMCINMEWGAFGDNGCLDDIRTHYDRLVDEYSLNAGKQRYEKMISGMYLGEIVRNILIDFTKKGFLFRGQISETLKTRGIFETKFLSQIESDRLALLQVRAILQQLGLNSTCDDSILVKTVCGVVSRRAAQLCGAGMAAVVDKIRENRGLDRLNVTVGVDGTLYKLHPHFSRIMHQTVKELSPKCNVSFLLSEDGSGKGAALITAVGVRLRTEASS
UniProt P55795, sequence (P55795 whole entry, looked up): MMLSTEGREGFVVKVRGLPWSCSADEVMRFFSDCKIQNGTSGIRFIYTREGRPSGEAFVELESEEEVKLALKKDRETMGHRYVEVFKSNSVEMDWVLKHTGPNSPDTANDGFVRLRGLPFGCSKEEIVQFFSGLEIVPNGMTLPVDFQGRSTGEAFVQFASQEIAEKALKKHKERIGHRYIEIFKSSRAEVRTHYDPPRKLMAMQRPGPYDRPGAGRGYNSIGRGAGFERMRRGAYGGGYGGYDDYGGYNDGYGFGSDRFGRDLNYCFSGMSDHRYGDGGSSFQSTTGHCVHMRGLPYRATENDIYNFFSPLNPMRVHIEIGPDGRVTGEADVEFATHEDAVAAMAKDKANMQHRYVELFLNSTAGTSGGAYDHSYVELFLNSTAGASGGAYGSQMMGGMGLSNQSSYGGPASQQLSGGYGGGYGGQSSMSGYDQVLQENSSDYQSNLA
UniProt Q07666, sequence (Q07666 whole entry, looked up): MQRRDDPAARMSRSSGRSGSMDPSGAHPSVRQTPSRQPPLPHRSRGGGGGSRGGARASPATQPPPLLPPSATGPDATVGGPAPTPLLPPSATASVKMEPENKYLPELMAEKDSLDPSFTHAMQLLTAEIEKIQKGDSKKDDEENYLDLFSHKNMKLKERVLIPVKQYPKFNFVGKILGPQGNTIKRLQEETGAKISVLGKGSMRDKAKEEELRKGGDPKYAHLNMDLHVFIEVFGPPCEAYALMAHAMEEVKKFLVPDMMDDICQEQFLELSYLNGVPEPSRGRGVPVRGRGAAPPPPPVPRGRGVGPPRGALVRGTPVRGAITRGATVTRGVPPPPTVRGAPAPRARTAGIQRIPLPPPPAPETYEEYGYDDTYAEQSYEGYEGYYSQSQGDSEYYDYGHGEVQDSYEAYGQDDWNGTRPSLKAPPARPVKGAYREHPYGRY
UniProt P14866, sequence (P14866 whole entry, looked up): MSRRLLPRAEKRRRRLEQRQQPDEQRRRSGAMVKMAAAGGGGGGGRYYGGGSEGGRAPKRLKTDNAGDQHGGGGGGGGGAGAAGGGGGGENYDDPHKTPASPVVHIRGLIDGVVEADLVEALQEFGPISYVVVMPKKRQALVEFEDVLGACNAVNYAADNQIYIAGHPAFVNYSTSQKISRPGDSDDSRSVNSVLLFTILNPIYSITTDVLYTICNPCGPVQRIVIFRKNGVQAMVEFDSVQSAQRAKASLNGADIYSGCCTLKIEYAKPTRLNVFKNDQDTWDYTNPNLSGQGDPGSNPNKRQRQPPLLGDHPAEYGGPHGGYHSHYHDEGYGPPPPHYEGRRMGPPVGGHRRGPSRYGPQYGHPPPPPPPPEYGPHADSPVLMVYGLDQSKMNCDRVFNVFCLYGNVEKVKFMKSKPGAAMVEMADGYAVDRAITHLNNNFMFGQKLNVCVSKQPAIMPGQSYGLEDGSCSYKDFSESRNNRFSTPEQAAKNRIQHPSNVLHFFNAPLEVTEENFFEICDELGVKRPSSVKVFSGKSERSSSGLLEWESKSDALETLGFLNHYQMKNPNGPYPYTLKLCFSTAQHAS
UniProt Q13418, sequence (Q13418 whole entry, looked up): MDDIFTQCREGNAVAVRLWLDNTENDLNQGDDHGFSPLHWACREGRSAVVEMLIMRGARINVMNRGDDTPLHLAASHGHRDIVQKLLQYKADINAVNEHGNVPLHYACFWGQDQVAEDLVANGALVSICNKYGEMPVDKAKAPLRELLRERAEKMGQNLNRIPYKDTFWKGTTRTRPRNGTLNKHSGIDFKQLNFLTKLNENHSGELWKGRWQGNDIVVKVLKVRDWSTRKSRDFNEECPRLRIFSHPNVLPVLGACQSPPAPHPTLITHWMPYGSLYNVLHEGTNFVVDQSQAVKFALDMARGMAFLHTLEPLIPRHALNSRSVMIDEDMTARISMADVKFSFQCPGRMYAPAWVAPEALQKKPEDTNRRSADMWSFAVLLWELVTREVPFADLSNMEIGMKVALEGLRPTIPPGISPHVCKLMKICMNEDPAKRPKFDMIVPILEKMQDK

Target	log2 fold change (nilotinib)	log2 fold change [1]	log2 fold change (dasatinib)	log2 fold change [2]	log2 fold change [3]	log2 fold change (quisinostat)	log2 fold change (tipifarnib)	log2 fold change [4]	log2 fold change [5]	log2 fold change [6]	log2 fold change [7]	log2 fold change (vorinostat)	log2 fold change (silmitasertib)	log2 fold change [8]	log2 fold change (entospletinib)
KHDRBS1 (UniProt Q07666)	-0.032	-0.012	-0.048	-0.011	-0.003	0.037	0.032	0.005	0.011	0.028	0.005	-0.583 (active)	0.018	0.016	0.008
HNRNPL (UniProt P14866)	-0.011	-0.015	-0.036	0.013	0.068	-0.07	0.012	0.042	-0.001	0.022	0.005	-0.445 (active)	0.072	0.028	0.007
KHK isoform 2 (UniProt P50053)	-0.004	0.035	-0.075	-0.02	-0.035	-0.021	-0.043	-0.019	-0.018	-0.023	0.035	0.045	0.018	-0.053	0.033
ILK (UniProt Q13418)	0.01	-0.066	0.071	0	0.014	-0.076	-0.001	0.097	-0.022	-0.036	-0.047	-0.343 (active)	0.086	0.019	0.096
HDAC10 (UniProt Q969S8)	-0.009	0.023	-0.104	0.032	0.144	0.245	-0.123	0.092	0.111	-0.001	0.147	0.211	0.156	-0.032	0.053
HDAC3 (UniProt O15379)	-0.079	-0.019	0.04	-0.026	0.007	-0.004	-0.102	0.038	-0.004	-0.049	-0.016	-0.264 (active)	-0.027	-0.008	0
HK1 isoform 2 (UniProt P19367)	0.011	0	-0.026	-0.005	-0.008	-0.013	0.007	0.008	-0.005	0	0.012	-0.264 (active)	0.028	-0.002	0.011
GPX4 (UniProt P36969)	-0.011	-0.001	0.01	0.039	-0.024	-0.012	-0.009	0.02	-0.011	0.011	-0.007	-0.306 (active)	0.017	-0.023	0.037
HAUS2 (UniProt Q9NVX0)	0.036	-0.033	-0.028	0.069	0.05	-0.04	-0.034	-0.014	-0.094	0.037	-0.052	-0.514 (active)	-0.037	0.039	-0.029
GSE1 (UniProt Q14687)	-0.017	0.007	-0.064	0.036	-0.005	-0.093	-0.02	0.059	0.012	0.029	0.029	-0.286 (active)	-0.006	-0.006	-0.017
HNRNPH2 (UniProt P55795)	-0.07	0.04	0.049	0.071	0.003	-0.147	-0.003	0.014	-0.037	-0.113	-0.008	-0.243 (active)	0.005	-0.054	0.002
